# ATXN2 expr inh: reduces ATXN2 reporter expression in HEK-293 cells; 360,000 tested, 0.72% active; Potency, µM (series often up to 57 µM), inactives show top-dose activity change, negative = inhibition, actives largely listed as inhibitors; HEK-293 ATXN2-luciferase reporter, luminescence, 24 h; further: on the % scale 0 is the no-effect control and ±100 the full control effect; nearly all actives have a fitted effect of over 55% in size
#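 qHTS (up to 57 uM final) was run with 24 h compound exposure of reporter cells at 37 °C. Each well was multiplexed: SteadyGlo luminescence measured ATXN2-luciferase expression after a fluorogenic Gly-Phe-AFC viability readout (25 uM final).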
# S2 tox: viability counter-screen for ATXN expression inhibitors; S2 cells (HEK-293 line with an ATXN2-luciferase reporter) viability, CellTiter-Fluor protease fluorescence, 24 h; Potency, µM (highest dose often 56.7 µM), actives largely listed as cytotoxic; 400,000 tested, 0.49% active; further: nearly all actives have a fitted effect of over 40% in size
# HepG2 viability: kills HepG2 cells in TGF-b inhibitor counter-screen; HepG2 CAGA-GFP viability, ATP luminescence, 18 h; Potency, µM (top dose mostly 46.1 µM), without a hit: at the top dose activity change, negative = cytotoxicity, most hits filed as cytotoxic; 410,000 tested, 0.76% active; AID 588856
#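 HepG2 CAGA-GFP cells (1000/well, DMEM with 1% FBS) received compound, then TGF-beta at 500 pg/mL final, and were incubated 18 hours at 37 degrees C. Viability was read by CellTiter-Glo luminescence. Media-only wells were set as complete cell-killing and DMSO as no toxicity.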
# TGFb inhibitor: blocks TGF-b signaling. HepG2 CAGA-GFP TGF-b/SMAD3 reporter, GFP fluorescence, 18 h; TGF-beta stimulated, 500 pg/mL final. AID 588855. 410,000 tested, 1.2% active. Potency, µM (top dose mostly 46.1 µM), inactives show at the top dose activity, negative = inhibition, hits mostly inhibitors; further: on the % scale 0 is the no-effect control and ±100 the full control effect; nearly all actives have a fitted effect of over 65% in size
#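 Read-out: total well GFP (ex488/em500-530) summed from mean per-cell fluorescence. Cells: HEPG2 CAGA-GFP, 1% FBS DMEM, 18 h at 37 degrees C with 500 pg/mL final TGF-beta. Unstimulated wells served as the full-inhibition control; stimulated DMSO wells = 0%.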
# VP16 counter: counter-screen for ROR gamma inhibitors: Gal4-VP16 reporter | Drosophila S2 Gal4-VP16 UAS-luciferase, luminescence, 20 h | 310,000 tested, 3.5% active | Potency, µM (highest dose often 53.6 µM), for inactives: top-dose activity, negative = inhibition, hits mostly inhibitors;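 further: Gal4-VP16 expression switched on by copper sulfate through the metallothionein promoter; on the % scale 0 is the no-effect control and ±100 the full control effect; nearly all actives have a fitted effect of over 50% in size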
# RORgamma inh: ROR gamma (mouse) transcription inhibition | Drosophila S2 Gal4-RORgamma UAS-luciferase reporter, 20 h | 310,000 tested, 5.4% active | P51450 | Potency, µM (doses to about 53.6 µM), for the others: top-dose activity change, negative = inhibition, usual class: inhibitors; further: on the % scale 0 is the no-effect control and ±100 the full control effect; nearly all actives have a fitted effect of over 60% in size
# Target sequence (P51450 whole entry, looked up, the tested form may be a part): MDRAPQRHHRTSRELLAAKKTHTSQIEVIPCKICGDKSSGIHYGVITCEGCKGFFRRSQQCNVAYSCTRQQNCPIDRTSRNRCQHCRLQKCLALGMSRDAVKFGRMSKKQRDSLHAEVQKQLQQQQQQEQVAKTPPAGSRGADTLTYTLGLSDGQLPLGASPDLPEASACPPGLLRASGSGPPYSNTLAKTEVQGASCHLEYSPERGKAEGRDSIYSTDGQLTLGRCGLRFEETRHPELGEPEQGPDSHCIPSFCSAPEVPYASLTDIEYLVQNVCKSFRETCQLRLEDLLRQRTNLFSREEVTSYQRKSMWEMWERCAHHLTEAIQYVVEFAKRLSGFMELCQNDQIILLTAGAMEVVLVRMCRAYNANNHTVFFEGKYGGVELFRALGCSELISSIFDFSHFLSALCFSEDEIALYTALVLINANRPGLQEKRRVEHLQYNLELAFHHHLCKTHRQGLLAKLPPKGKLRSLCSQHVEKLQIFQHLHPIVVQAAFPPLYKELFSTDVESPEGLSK
#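 Drosophila Schneider cells stably carrying a metallothionein-driven Gal4 DBD–ROR gamma fusion and a UAS-Photinus luciferase reporter were exposed to compound for 1 hr, then induced with copper sulfate (700 uM final) for 20 hr at ambient temperature before luminescence reading.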
# Numbers without * were called inactive; i = inactive; ? = inconclusive; nt = not tested or not shown; ! = not active in a repeat; [ ] = remark or other dose. A selection: hits, their analogues and other compounds. The true share with any hit is near 6.1%. The call rests on the fitted dose curve; in most records, active means well fitted curve in the direction sought with a large enough effect; inconclusive means small, poorly fitted or top-dose-only effect, or another doubt; inactive means no such curve, though single readings can be large; an effect the other way counts as inactive or inconclusive. Potency means the concentration at half of the fitted maximal effect.
SMILES,ATXN2 expr inh,S2 tox,HepG2 viability,TGFb inhibitor,VP16 counter,RORgamma inh
CC(C)(C)[C@H]1CCC(=O)N([C@H](CSc2ccccc2)Cc2ccccc2)CC1,-15%,?,-21%,11µM*!,-1%,?
CCc1sc(C(=O)Nc2nc(-c3ccccn3)cs2)cc1C,25µM*,i,-2%,-16%,nt,nt
Cn1cc(C2=C(c3cn(CCCSC(=N)N)c4ccccc34)C(=O)NC2=O)c2ccccc21,nt,nt,2µM*,0.71µM*,?,?
CCCN(CCC)C(C(=O)Nc1cccc(OC)c1)c1ccccc1 (stereo not given),-4%,i,0%,2%,15%,-8%
C=C1C(=O)[C@]23[C@H](O)[C@H]1CC[C@H]2[C@@]12COC3(O)[C@H](O)[C@@H]1C(C)(C)CC[C@@H]2O,nt,nt,nt,nt,3.5µM*,3.2µM*
COc1ccc(OC)c(C=C2CCc3ccccc3C2=O)c1,0%,?,3%,-23%,nt,nt
COc1ccc(-n2ccnc(NCc3ccccc3OC)c2=O)cc1,8%,i,-10%,-2%,nt,nt
Cc1cnc(-n2ncc(C(=O)NCCCc3ccncc3)c2C)nc1-c1ccc(F)cc1,nt,i,nt,nt,nt,nt
Cc1ccc(NC(=O)C(=O)NCC(c2ccc3c(c2)OCO3)N2CCN(C)CC2)cc1C (stereo not given),3%,i,-6%,16%,nt,nt
COc1cc2cc3c4c(cc(OC)c(OC)c4c2cc1OC)CCN3C,nt,nt,nt,nt,-6%,2.8µM*
O=C(NC1CCCCC1)C(CCc1ccccc1)N1CCc2ccccc2C1 (stereo not given),13%,i,-12%,10µM*,nt,nt
FC(F)(F)c1cccc(N2CCN(c3nc4ccccc4n4cnnc34)CC2)c1,10%,i,7%,1%,nt,nt
CCOC(=O)Cc1csc(N/N=C/c2cccc([N+](=O)[O-])c2)n1,-5%,i,8%,2%,-22%,?
Cc1cc(C)c2sc(N3CCN(C(=O)C4CC4)CC3)nc2c1,-5%,i,-29%,-47%,nt,nt
Cc1ccnc(NC(=O)C2CC(=O)N(c3ccc4c(c3)OCCO4)C2)c1 (stereo not given),-18%,i,-4%,-19%,?,7.9µM*
O=C(CSC1CS(=O)(=O)c2cc([N+](=O)[O-])ccc21)NNC(=O)c1ccc(Cl)cc1 (stereo not given),-25%,i,-67%,13µM*,?,?
CC(C)c1ccc(/C=N/NC(=O)c2ccccc2Cl)cc1,-15%,?,25%,-13%,-2%,?
Cc1ccccc1NC(=S)Nc1ccc(Br)cc1,-3%,i,-45%,0%,11µM*,11µM*
CCC(=O)N1CCC1(C)C(=O)Nc1ccc2c(c1)OCO2 (stereo not given),9%,i,-16%,14µM*,nt,nt
CCCCC(=O)OC1=C(C(=O)c2ccccc2)N(C)S(=O)(=O)c2ccccc21,-27%,i,-31%,18µM*,nt,nt
COc1cccc(NC(=S)N2CCCC2)c1,21%,i,0%,-9%,2%,5%
O=C(NC(=S)Nc1ccccc1CO)C1CCCCC1,11%,i,-4%,-5%,nt,nt
C[C@@H]1C(c2cccc(Cl)c2)=NN(c2ccc(Br)cc2)[C@H]1C(=O)N1CCOC1=O,-17%,nt,-30%,10µM*,-12%,17%
CC(C)(C)c1cnc(CSc2cnc(NC(=O)C3CCNCC3)s2)o1,0.31µM*,nt,nt,nt,nt,nt
COc1ccc(C(=O)c2c[nH]c(C(=O)NCC3CCCO3)c2)cc1 (stereo not given),12%,i,-22%,-12%,-1%,27%
SMILES,ATXN2 expr inh,S2 tox,HepG2 viability,TGFb inhibitor,VP16 counter,RORgamma inh
CC(C)(C)c1cc[n+](/C(C(=S)Nc2ccccc2F)=C(/[O-])c2ccc3c(c2)OCCO3)cc1,nt,i,-4%,0%,-10%,10µM*
CC1CCN(S(=O)(=O)c2ccc3[nH]ccc3c2)CC1,nt,nt,-1%,6%,nt,nt
O=C1NN=COc2ccccc21,4%,i,-5%,-12%,-5%,13µM*
N#Cc1ccc2c(c1)C[C@]1(CCCCN3C(=O)c4ccccc4C3=O)Oc3cc(-c4ccccc4)oc(=O)c3[C@H]2O1,nt,nt,nt,nt,-8%[10 µM],2%[10 µM]
Cc1ccc2[nH]c(CSc3nnc(NC(=O)COc4ccccc4)s3)cc(=O)c2c1,-27%,i,3%,?,nt,nt
O=S(=O)(c1ccc(NC(=S)N/N=C/c2ccc(O)c(O)c2)cc1)N1CCOCC1,1%,i,-14%,?,-12%,-35%
N#Cc1cccnc1N1CCN(C(=O)c2cccc3c2C(=O)c2ccc(-c4ccc(Cl)c(C(F)(F)F)c4)cc2S3(=O)=O)CC1,7%,i,5%,1%,nt,nt
CCc1nnc(NC(=O)c2ncc(Cl)c(Cl)c2Cl)s1,15%,i,-20%,4%,4µM*,3.2µM*
Cc1ccc(N2CCN(/N=C/c3ccncc3)CC2)cc1,0%,i,-18%,-12%,14µM*,-3%
CC(=O)Nc1nc2ccccc2[nH]1,nt,i,9%,2%,17%,-10%
C/C(=N\NC(=S)Nc1ccccc1C)c1cc2ccccc2o1,-17%,i,-6%,?,7.1µM*,1.3µM*
Cc1ccc(NC(=O)c2cn(-c3ccccc3)nc2-c2ccccc2)cc1,-8%,i,-21%,?,nt,nt
CC(C)n1c(-c2ccccc2F)n[nH]c1=S,-10%,i,-18%,3%,11µM*,3.2µM*
Cc1c(C(=O)NCC2(N3CCOCC3)CCCCC2)cnn1-c1nccc(-c2ccccc2F)n1,nt,i,nt,nt,nt,nt
Cc1ccc(C(=O)N/N=C/c2cc(Br)ccc2O)cn1,2µM*,?,-34%,?,1.1µM*,2.5µM*
COC(=O)c1cc2sccc2n1CC(=O)Nc1ccc(C)cc1C,2%,i,1%,13%,nt,nt
Cc1c(C(=O)NCC2(c3ccccc3)CCOCC2)cnn1-c1nccc(-c2ccco2)n1,nt,i,nt,nt,nt,nt
CC(Nc1ccc(Br)cc1)C(=O)N/N=C/c1ccccc1OCc1ccccc1 (stereo not given),-2%,i,-3%,-2%,13%,-3%
O=C(Nc1ccc(-c2nc3cccnc3s2)cc1)C1CCCO1 (stereo not given),?,i,-31%,4%,11µM*,18µM*
CCNC(=S)N/N=C/c1cccc(/C=N/NC(=S)NCC)c1,-30%,i,4%,7%,-22%,?
O=C(COC(=O)/C=C/c1ccc([N+](=O)[O-])cc1)Nc1ccc2[nH]c(=O)[nH]c2c1,6%,i,-3%,0%,nt,nt
CC(=O)Nc1ccc(C(=S)NCc2ccco2)cc1,11%,i,19%,-5%,18%,55%
Cc1nn2c(NCCN3CCOCC3)c3c(nc2c1-c1ccccc1)CCCC3,?,i,-47%,5%,3.5µM*,1.6µM*
CC(=O)c1cccc(NC(=S)NNC(=O)c2ccco2)c1,nt,i,-14%,5%,1%,-26%
